Screening data from PubChem.
GDH-TPI counter: GDH-TPI coupling enzyme inhibitors, primary screen, artefact control for M. tuberculosis FBA inhibitor project, biochemical, absorbance, full deck; GDH-TPI coupled enzyme counterscreen, NADH absorbance; inhibition, % at 4.8 µM; 360,000 tested, 1.2% active; in the data active means inhibition above about 30%;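 further: 0% = DMSO wells and 100% = wells lacking the enzyme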
BioA inh: M. tuberculosis BioA enzyme inhibitors, primary screen, biochemical, plate reader, single point, HTS; purified M. tuberculosis BioA enzyme; 360,000 tested, 0.096% active; inhibition, % at 9.99 µM; 7,8-diaminopelargonic acid synthase BioA (Mycobacterium tuberculosis); in the data active means inhibition above about 40%
Mtb hypoxia rep: PubChem AID 1159583; M. tuberculosis hypoxia-regulated fluorescent reporter, fluorescence; fluorescence inhibition, % (concentration not given with the values); 300,000 tested, 0.1% active; in the data active means fluorescence inhibition mostly above about 23%, no sharp cut-off; inactive means mostly below about 17%
Mtb FBA inh: Mtb FBA enzyme inhibitors, primary screen, biochemical, fluorescence, strain H37Rv. Fructose-bisphosphate aldolase (Mycobacterium tuberculosis (strain ATCC 25618 / H37Rv)), …. AID 588726, 2011. inhibition, % at 1 µM. purified M. tuberculosis FBA, fluorescence read-out. 360,000 tested, 2.3% active; in the data active means inhibition above about 27%;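 further: 0% = vehicle and 100% = reference inhibitor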
Target sequence (P9WQA3 whole entry, looked up): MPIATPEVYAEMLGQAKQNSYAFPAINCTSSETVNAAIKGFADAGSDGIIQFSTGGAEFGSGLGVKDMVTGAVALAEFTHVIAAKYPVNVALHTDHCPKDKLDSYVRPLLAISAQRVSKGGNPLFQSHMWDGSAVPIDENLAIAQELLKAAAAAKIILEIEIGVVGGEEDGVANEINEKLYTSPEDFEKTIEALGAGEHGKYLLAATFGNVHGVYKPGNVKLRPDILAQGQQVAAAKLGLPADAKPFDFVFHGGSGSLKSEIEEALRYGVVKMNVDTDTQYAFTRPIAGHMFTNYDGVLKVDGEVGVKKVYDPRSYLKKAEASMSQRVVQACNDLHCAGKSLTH
FadD28 FP inh: inhibitors of FadD28 bisubstrate probe binding, primary screen, biochemical, fluorescence polarization, single point | Mycobacterium tuberculosis FadD28 fatty-acid-AMP ligase | inhibition, % at 12.5 µM | 360,000 tested, 0.22% active | AID 588549, 2011; in the data active means inhibition above about 8.5%, passing the limit was not always enough
Active calls of the source: *. Rows were chosen to be rich in hits. Some 2.9% of all compounds tested hit in one or more screens of this group.

What do the screens show for `COc1ccc(-c2nc(C#N)c(N3CCN(c4cccc(Cl)c4)CC3)o2)cc1OC`?
GDH-TPI counter: 9; BioA inh: -2; Mtb hypoxia rep: 1; Mtb FBA inh: 0; FadD28 FP inh: -5

What do the screens show for `CCCc1cc(=O)oc2cc(C)cc(OCc3nn[nH]n3)c12`?
GDH-TPI counter: 9; BioA inh: 1; Mtb hypoxia rep: 2; Mtb FBA inh: 128*; FadD28 FP inh: -1

Results for Cc1ccsc1C1Nc2ccccc2-c2nc3ccccc3n21 (stereo not drawn) ?
GDH-TPI counter: 12; Mtb hypoxia rep: 17; Mtb FBA inh: 178*; FadD28 FP inh: -3

Results for Cc1c(Cc2ccccc2)c(=O)oc2cc(OCC(=O)N3CCC(C(=O)O)CC3)ccc12 ?
GDH-TPI counter: 32*; BioA inh: 7; Mtb FBA inh: 148*; FadD28 FP inh: -4

How did O=C(NCC[C@@H]1CC[C@H](NS(=O)(=O)Cc2ccccc2)[C@H](CO)O1)C1CC1 do in these assays?
BioA inh: 0

Results for CC(=O)N[C@@H]1CC[C@@H](CCNC(=O)Nc2ccc(C(F)(F)F)cc2)O[C@H]1CO ?
BioA inh: 2

What do the screens show for `CO[C@@H]1CN(C)C(=O)c2ccc(NC(=O)c3cccc(F)c3)cc2OC[C@@H](C)NC[C@@H]1C`?
BioA inh: 3

How did Cc1cc(NC(=O)c2ccccc2NS(=O)(=O)c2c(C)c(C)cc(C)c2C)no1 do in these assays?
GDH-TPI counter: 16; BioA inh: -1; Mtb hypoxia rep: 3; Mtb FBA inh: 18; FadD28 FP inh: 0

What do the screens show for `COc1ccc2c(c1)CCC1(C)CC(=O)C(Br)=C21` (stereo not drawn)?
GDH-TPI counter: 42*; BioA inh: 0; Mtb FBA inh: active; FadD28 FP inh: -2

What do the screens show for `Cc1nnc(Nc2ccc(S(N)(=O)=O)cc2)c2ccccc12`?
GDH-TPI counter: 34*; BioA inh: -2; Mtb hypoxia rep: 5; Mtb FBA inh: 1; FadD28 FP inh: -4

How did O=C1C(=O)N(CCO)C(c2ccccc2[N+](=O)[O-])/C1=C(\O)c1ccccc1 (stereo not drawn) do in these assays?
GDH-TPI counter: 12; BioA inh: 0; Mtb hypoxia rep: 3; Mtb FBA inh: 2; FadD28 FP inh: -1

Results for COC(=O)CNC(=O)CSc1nc2sc(-c3ccccc3)cc2c(=O)n1-c1ccccc1 ?
GDH-TPI counter: 47*; BioA inh: 2; Mtb hypoxia rep: 12; Mtb FBA inh: 1; FadD28 FP inh: -2

How did C=C(C)c1cccc(C(C)(C)NC(=O)Nc2ccc(OC)nc2)c1 do in these assays?
GDH-TPI counter: 1; BioA inh: -1; Mtb hypoxia rep: 1; Mtb FBA inh: 148*; FadD28 FP inh: -1

How did CCC(=O)Nc1nc2ccc([N+](=O)[O-])cc2s1 do in these assays?
GDH-TPI counter: 31*; Mtb hypoxia rep: 6; Mtb FBA inh: 3; FadD28 FP inh: -1

Results for N#Cc1nc(-c2ccco2)oc1N1CCN(Cc2ccccc2)CC1 ?
GDH-TPI counter: 13; BioA inh: 2; Mtb hypoxia rep: 7; Mtb FBA inh: 6; FadD28 FP inh: -2

What do the screens show for `O=C(N/N=C/C(Br)=C\c1ccccc1)c1cccs1`?
GDH-TPI counter: 31*; BioA inh: 0; Mtb FBA inh: 0; FadD28 FP inh: 0

How did Cc1noc(C)c1NC(=O)Nc1ccc2c(c1)C(=O)N([C@@H](C)CO)C[C@@H](C)[C@H](CN(C)Cc1ccc(Cl)c(Cl)c1)OCCCC[C@@H](C)O2 do in these assays?
BioA inh: -3

Results for N#C/C(=C(/O)COC(=O)CSc1ccc2ccccc2c1)c1nc2ccccc2[nH]1 ?
GDH-TPI counter: 38*; BioA inh: -1; Mtb hypoxia rep: -4; Mtb FBA inh: 2; FadD28 FP inh: -2

How did Cc1cc(Cl)n2c(nc3ccccc32)c1C#N do in these assays?
GDH-TPI counter: 7; Mtb FBA inh: active; FadD28 FP inh: -1

How did COc1ccccc1S(=O)(=O)N[C@@H]1C=C[C@H](CC(=O)NCc2cccc(F)c2)O[C@@H]1CO do in these assays?
BioA inh: 2

What do the screens show for `CC(=O)Nc1ccc(NC(=O)/C=C/c2ccc3c(c2)OCO3)cc1`?
GDH-TPI counter: 18; Mtb hypoxia rep: 11; Mtb FBA inh: -2; FadD28 FP inh: -2

Results for COc1ccc(CC(=O)NN=C(C)c2ccccn2)cc1 ?
Mtb hypoxia rep: -2

Results for CSc1ccc(C=NNC(=O)c2ccc(O)cc2)cc1 ?
Mtb hypoxia rep: 6

What do the screens show for `Cc1no[n+]([O-])c1COc1ccc(C=Nn2nnnc2N)cc1`?
Mtb hypoxia rep: -9

Results for CCCN(C)C[C@@H]1Oc2cc(C#Cc3ccccc3OC)ccc2S(=O)(=O)N([C@H](C)CO)C[C@@H]1C ?
BioA inh: 0

Results for O=C(/C(=C/c1ccc(Cl)cc1)c1nc2ccccc2[nH]1)c1cccs1 ?
GDH-TPI counter: 32*; Mtb FBA inh: -1; FadD28 FP inh: -1

What do the screens show for `CNC(=S)N1N=C(c2cccs2)CC1c1ccc(OC)cc1` (stereo not drawn)?
GDH-TPI counter: 48*; BioA inh: 4; Mtb hypoxia rep: 2; Mtb FBA inh: 3; FadD28 FP inh: -8

What do the screens show for `CCOc1cc(C(=O)NCc2ccc3c(c2)OCO3)cc(OCC)c1OCC`?
GDH-TPI counter: 9; BioA inh: 2; Mtb hypoxia rep: 6; Mtb FBA inh: 1; FadD28 FP inh: -1

How did COc1ccc(N2CCN(C(=O)C3CCCN(S(=O)(=O)c4c(C)noc4C)C3)CC2)cc1 (stereo not drawn) do in these assays?
GDH-TPI counter: 7; BioA inh: 0; Mtb hypoxia rep: 8; Mtb FBA inh: -4; FadD28 FP inh: -2

Results for CCC(=O)Nc1cccc(C2=NOC3(C2)CC(C(N)=O)N(C(=O)c2ccc(Cl)cc2)C3)c1 (stereo not drawn) ?
Mtb hypoxia rep: 8

What do the screens show for `CC(=O)Cc1nsc(NC(=O)c2ccc(Br)o2)n1`?
GDH-TPI counter: 18; BioA inh: 0; Mtb hypoxia rep: 8; Mtb FBA inh: -3; FadD28 FP inh: -2

What do the screens show for `CN(C)c1ccc(C=NNc2nc3c([nH]2)c(=O)n(C)c(=O)n3C)cc1`?
GDH-TPI counter: 47*; BioA inh: -1; Mtb hypoxia rep: 16; Mtb FBA inh: 15; FadD28 FP inh: -1

Results for Cc1nn(CC(=O)Nc2ccc3c(c2)nc(CCN2CCCCC2)n3C)c(=O)c2ccccc12 ?
GDH-TPI counter: -4; BioA inh: 0; Mtb hypoxia rep: 11; Mtb FBA inh: 10; FadD28 FP inh: -3
